{"source": "PubChem BioAssay AID1259312", "about": "(Keith Lab, Institute of Cancer Science, University of …, 2017)", "note": "In all, about 4,500 compounds went through this assay and about 200 (4.4%) were called active. This is one part of a sample in which actives are shown more often than they occur. A number with no mark means an inactive call.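 Rule for the calls: active = cell survival measured by absorbance rises more than 2.5-fold over infected cells without compound; inactive = the rest.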"}
{"assay": "survival after telomere uncapping, modulators, primary screen, cell-based (AID 1259312);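 note: virus expresses mutant telomerase RNA that uncaps telomeres and kills cells; compound added 2 days after infection so exposure lasts 3 days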", "settings": "HCT116 + Ad-hTR-mut, MTT, 5 d; at 10 µM, hits give high values"}
{"smiles": "CCOC(=O)c1c(NC(=O)C23CC4CC(CC(C4)C2)C3)sc2c1CCCCC2", "fold change": -1.2}
{"smiles": "O=C(Nc1ccccc1)Nc1ccc2c(c1)OCCO2", "fold change": -1.3}
{"smiles": "c1ccc(-c2csc(N3CCN(C(c4ccccc4)c4ccccc4)CC3)n2)cc1", "fold change": 1.15}
{"smiles": "O=C(NCCC1=CCCCC1)C(=O)NCc1ccco1", "fold change": -1.07}
{"smiles": "COc1ccc(S(=O)(=O)N2CCCc3ccccc32)cc1", "fold change": -1.9}
{"smiles": "O=C(O)CCC(=O)Nc1nccs1", "fold change": -1.01}
{"smiles": "CS(=O)(=O)Nc1ccc(Cl)cc1Cl", "fold change": -1.31}
{"smiles": "CNC(=S)Nc1ccccc1", "fold change": -1.89}
{"smiles": "O=[N+]([O-])c1ccc2c(c1)Cc1cc([N+](=O)[O-])ccc1-2", "fold change": -1.19}
{"smiles": "CCCOc1ccc(N/C(N)=N/c2nc(C)cc(C)n2)cc1", "fold change": -3.48}
{"smiles": "Oc1c(Br)cc(Br)cc1C=Nc1ccc(Cl)cc1Cl", "fold change": "active"}
{"smiles": "NNC(=O)c1cccc(C(=O)NN)n1", "fold change": "2.7 (active)"}
{"smiles": "Brc1ccc(-c2csc(N3CCOCC3)n2)cc1", "fold change": 1.56}
{"smiles": "O=c1[nH]c(=O)n(-c2ccccc2)c(O)c1/C=C1\\C=Nc2ccccc21", "fold change": "inactive"}
{"smiles": "O=C1NC(=O)/C(=C/c2cc(Br)ccc2OCc2ccc(F)cc2)N1", "fold change": -1.15}
{"smiles": "ClCCOc1nc(OCCCl)nc(OCCCl)n1", "fold change": 2.12}
{"smiles": "Cc1ccc(-c2nnc(CSc3nnc(-c4ccccc4)o3)o2)n1C", "fold change": -1.36}
{"smiles": "Cc1[nH]nc2c1C1(CCOCC1)C(C#N)=C(N)O2", "fold change": -1.27}
{"smiles": "COC(=O)C1=c2s/c(=C/c3ccncc3)c(=O)n2C(c2ccncc2)C(C#N)=C1N", "note": "(stereo not drawn)", "fold change": 1.32}
{"smiles": "CN(C)c1ccc(/C=N/c2nccs2)cc1", "fold change": -1.55}
{"smiles": "Cc1nccn1CCC(=O)O", "fold change": "5.01 (active)"}
{"smiles": "N#CCS/C(SCC(=O)c1ccc2c(c1)OCO2)=C(/C#N)C(=O)c1ccc2c(c1)OCO2", "fold change": "2.84 (active)"}
{"smiles": "Oc1c(Cl)cc(Cl)cc1C=Nc1ccc(Cl)cc1Cl", "fold change": "inactive"}
{"smiles": "CC1=NN(c2ccccc2)C(=O)/C1=C\\c1cn(-c2ccccc2)nc1C12CC3CC(CC(C3)C1)C2", "fold change": -2.06}
{"smiles": "O=S(=O)(NC1CCCCCC1)c1ccc(F)cc1", "fold change": -1.23}
{"smiles": "CC(=O)Nc1sc2c(c1C(N)=O)CCCCC2", "fold change": 1.05}
{"smiles": "O=S(=O)(Nc1ccc(S(=O)(=O)Nc2ccc(F)cc2)cc1)c1ccccc1", "fold change": -1.01}
{"smiles": "O=C(CC(c1ccc(Cl)c(Cl)c1)C1CCCCCC1=O)c1ccc(Cl)cc1", "note": "(stereo not drawn)", "fold change": -1.72}
{"smiles": "COc1ccnc2cc(Cl)ccc12", "fold change": 1.06}
{"smiles": "CCOC(=O)c1cnn2cc(-c3[nH]ncc3[N+](=O)[O-])cnc12", "fold change": -1.64}
{"smiles": "O=c1[nH]c2cc(NCCCO)c([N+](=O)[O-])cc2[nH]1", "fold change": -1.46}
{"smiles": "O=[N+]([O-])c1ccc(NS(=O)(=O)c2ccccc2)c([N+](=O)[O-])c1", "fold change": "3.49 (active)"}
{"smiles": "CCOc1ccc2c(c1)-c1c(ssc1=Nc1ccc(Cl)cc1C)C(C)(C)N2", "fold change": -1.6}
{"smiles": "O=C(O)c1[nH]c(=O)[nH]c(=O)c1[N+](=O)[O-]", "fold change": 1.2}
{"smiles": "c1ccc(N=C(Nc2ccccc2)N2CCOCC2)cc1", "fold change": 1.32}
{"smiles": "COC(=O)c1nc2ccc(OC)cc2s1", "fold change": -1.15}
{"smiles": "O=S(=O)(Nc1ccc(Cl)cc1)c1ccc(NS(=O)(=O)c2ccc3c(c2)OCCO3)cc1", "fold change": -1.18}
{"smiles": "O=S(=O)(NC1CCCCCC1)c1ccc(Cl)cc1", "fold change": 1.1}
{"smiles": "O=C1Nc2ccccc2/C1=N\\N1C(=O)C2C=CC=CC2C1=O", "note": "(stereo not drawn)", "fold change": "inactive"}
{"smiles": "NC(=O)c1c(NC(=O)CN2CCCCC2)sc2c1CCCC2", "fold change": -1.75}
{"smiles": "O=C(Cc1cccs1)NCCN1CCOCC1", "fold change": -1.05}
{"smiles": "O=[N+]([O-])c1cccnc1NCCc1cccs1", "fold change": -2.56}
{"smiles": "CCCCc1ccc(C2C3=C(CC(C)(C)CC3=O)OC3=C2C(=O)CC(C)(C)C3)s1", "fold change": -1.42}
{"smiles": "CC1(C)Nc2ccccc2-c2c1ssc2=S", "fold change": "4.78 (active)"}
{"smiles": "COC(=O)/C(C#N)=C\\c1ccc(C)o1", "fold change": -2.41}
{"smiles": "CCS(=O)(=O)c1ccsc1S(=O)(=O)CC", "fold change": -1.28}
{"smiles": "CCc1nnc(NS(=O)(=O)c2ccc(N)cc2)s1", "fold change": "3.88 (active)"}
{"smiles": "S=C(Nc1ccccc1)N1CCOCC1", "fold change": "3.11 (active)"}
{"smiles": "O=[N+]([O-])c1ccc(C=NC2CCCc3c2[nH]c2ccc(Br)cc32)cc1", "note": "(stereo not drawn)", "fold change": 1.22}
{"smiles": "c1ccc(-c2nonc2N=Nc2nonc2-c2ccccc2)cc1", "fold change": -1.26}
{"smiles": "O=C(Nc1nc2c(s1)CCCC2)C1CC(=O)N(c2ccc(F)cc2)C1", "note": "(stereo not drawn)", "fold change": -2.42}
{"smiles": "CSC(=Nc1ccc(C)c(C)c1)NC#N", "fold change": "3.26 (active)"}
{"smiles": "O=C(Nc1ccc(Br)cc1Br)C(Cl)Cl", "fold change": -6.77}
{"smiles": "O=C(O)C1CCCN1S(=O)(=O)c1cc(Cl)ccc1Cl", "note": "(stereo not drawn)", "fold change": -1.09}
{"smiles": "COc1ccc(C2C(C#N)=C(N)NC(C(C#N)C#N)=C2C#N)cc1OC", "note": "(stereo not drawn)", "fold change": -1.8}
{"smiles": "O=C1CCCN1c1ccc([N+](=O)[O-])cc1", "fold change": "4.37 (active)"}
{"smiles": "N#Cc1c(N)nc2c(c1-c1cccc(Br)c1)CCCCCC2", "fold change": -1.03}
{"smiles": "c1ccc(N/N=C2/C/C(=N\\Nc3ccccc3)c3ccccc32)cc1", "fold change": -1.1}
{"smiles": "O=c1/c(=C\\c2ccco2)sc2nnc(-c3ccccc3)n12", "fold change": -1.37}
{"smiles": "N#Cc1c(C(F)(F)F)cc(-c2ccccc2)[nH]c1=S", "fold change": -1.58}
{"smiles": "O=C(O)CCSc1ncnc2ccccc12", "fold change": -3.11}
{"smiles": "c1ccc(-c2nc3ccccc3nc2-c2ccccc2)cc1", "fold change": -1.02}
{"smiles": "Oc1ccc(Br)cc1C=Nc1cc(Cl)cc(Cl)c1", "fold change": "inactive"}
{"smiles": "CCCCn1c(COc2ccc(Cl)cc2)n[nH]c1=S", "fold change": -1.76}
{"smiles": "CC1CCCN(S(=O)(=O)c2cc(Cl)ccc2Cl)C1", "note": "(stereo not drawn)", "fold change": "3.18 (active)"}
{"smiles": "O=c1[nH]c(SCc2nc3ccc([N+](=O)[O-])cc3[nH]2)nc2ccccc12", "fold change": "inactive"}
{"smiles": "Nc1ncnc2c1ncn2[C@H]1C[C@H](O)[C@@H](COP(=O)(O)O)O1", "fold change": -1.8}
{"smiles": "O=S(=O)(c1cc(Cl)ccc1Cl)N1CCc2ccccc2C1", "fold change": 1.42}
{"smiles": "CN1C2CC(OC(=O)C(CO)c3ccccc3)CC1C1OC12", "note": "(stereo not drawn)", "fold change": "2.65 (active)"}
{"smiles": "O=S(=O)(Nc1cccnc1)c1cc(Cl)ccc1Cl", "fold change": 1.16}
{"smiles": "S=c1n(CN2CCOCC2)nnn1C1CCCCC1", "fold change": 1.01}
{"smiles": "Cn1nc(C(F)(F)F)cc1C(=O)O", "fold change": -1.06}
{"smiles": "COc1ccc(C2Oc3ccccc3C3CC(c4ccccc4)=NN32)cc1", "note": "(stereo not drawn)", "fold change": -1.84}
{"smiles": "O=S(=O)(Nc1ccc(Br)cc1)c1ccc(Cl)cc1", "fold change": 1.91}
{"smiles": "COc1ccc(S(=O)(=O)Nc2cc(Cl)c(Cl)cc2Cl)cc1", "fold change": "3.11 (active)"}
{"smiles": "C1=CN(c2ccccc2)C(C=NCc2ccccc2)=CS1", "fold change": "3.25 (active)"}
{"smiles": "CN=C1S/C(=C/c2cn(Cc3ccc(F)cc3)c3ccccc23)C(=O)N1C", "fold change": -1.32}
{"smiles": "COc1cc(CSC(=N)N)c([N+](=O)[O-])cc1OC", "fold change": -1.68}
{"smiles": "N=C1SCC(=O)N1c1nccs1", "fold change": 1.78}
{"smiles": "O=C(Cc1cccs1)NC1CCCCCC1", "fold change": -2.19}
{"smiles": "Cc1ccc(-c2nnnn2C(C#N)=P(c2ccccc2)(c2ccccc2)c2ccccc2)cc1", "fold change": "2.78 (active)"}
{"smiles": "O=C(O)c1[nH]ncc1[N+](=O)[O-]", "fold change": 1.94}
{"smiles": "Cn1c(=S)n(CCSc2nc3ccccc3n2C2CCCCC2)c2ccccc21", "fold change": -2.22}
{"smiles": "O=[N+]([O-])c1cccc(S(=O)(=O)Nc2ccc(I)cc2)c1", "fold change": 1.39}
{"smiles": "NC(=O)CCCc1c[nH]c2ccccc12", "fold change": 1.03}
{"smiles": "COc1cc(NC(=O)CCC(=O)O)nc(OC)n1", "fold change": -1.34}
{"smiles": "Cn1c(=O)n(C)c2cc(S(=O)(=O)N3CCCCC3)ccc21", "fold change": -4.28}
{"smiles": "O=[N+]([O-])c1ccc(N2CCN(S(=O)(=O)c3cc(Cl)ccc3Cl)CC2)cc1", "fold change": "5.36 (active)"}
{"smiles": "CC(=O)Nc1ccc2nc(SCC(=O)Nc3nccs3)sc2c1", "fold change": -1.04}
{"smiles": "N#CC(C#N)=Cc1ccc(-c2cccc(C(F)(F)F)c2)o1", "fold change": "2.62 (active)"}
{"smiles": "CN1N=C(C(=O)O)CCC1=O", "fold change": "2.58 (active)"}
{"smiles": "O=[N+]([O-])c1ccc(N2CCOCC2)cc1", "fold change": 1.1}
{"smiles": "COc1cc2c(cc1OC)C(C(=O)O)CC(=O)N2", "note": "(stereo not drawn)", "fold change": -1.06}
{"smiles": "C#CCn1cc(/C=C2/SC(=NC)N(C)C2=O)c2ccccc21", "fold change": -1.74}
{"smiles": "Cc1ccc(-c2nn(CN3CCC(c4ccccc4)C3)c(=S)n2-c2ccccc2)cc1", "note": "(stereo not drawn)", "fold change": -1.2}
{"smiles": "O=c1ccc(=O)n2n1Cc1ccccc1C2", "fold change": "3.52 (active)"}
{"smiles": "O=S(=O)(NCc1cccnc1)c1cc(Cl)ccc1Cl", "fold change": "3.37 (active)"}
{"smiles": "O=C1CCCN1c1ccc(NS(=O)(=O)N2CCCCC2)cc1", "fold change": -1.3}
{"smiles": "CCCCCC(=O)O[C@]1(C(C)=O)CC[C@H]2[C@@H]3CCC4=CC(=O)CC[C@]4(C)[C@H]3CC[C@@]21C", "fold change": -1.16}
{"smiles": "Cc1sc(NC(=O)Cn2nc(C(F)(F)F)cc2C)c(C(N)=O)c1C", "fold change": -1.23}
{"smiles": "O=[N+]([O-])c1ccc(N2CCOCC2)c(S(=O)(=O)N2CCOCC2)c1", "fold change": -1.09}
{"smiles": "C=CCn1c(-c2ccc(OC)cc2)n[nH]c1=S", "fold change": -2.14}
{"smiles": "Nc1ncnc2nc(SCCOc3ccccc3F)[nH]c12", "fold change": -1.17}
{"smiles": "CCCSc1nnc(-c2ccc(Cl)cc2Cl)o1", "fold change": 2.03}
{"smiles": "O=[N+]([O-])c1ccc(N=Cc2cc(Br)cc([N+](=O)[O-])c2O)cc1", "fold change": "inactive"}
{"smiles": "COC(=O)Cn1cnc([N+](=O)[O-])n1", "fold change": -1.14}
{"smiles": "O=C(NC1CCCC1)c1ccc(COc2cc(Cl)ccc2Cl)o1", "fold change": -1.53}
{"smiles": "NNC(=O)Cn1c2ccccc2c(=O)c2ccccc21", "fold change": 1.47}
